Inconclusive results are not listed. Active and inactive are the calls of the source. Calls come from the whole dose curve; as a rule, active = well fitted curve in the direction sought with a large enough effect; inconclusive = small, poorly fitted or top-dose-only effect, or another doubt; inactive = no such curve, though single readings can be large; an effect the other way counts as inactive or inconclusive.
How the values were obtained:
[1] = Cellular Toxicity (caspase-3) Hek293 (AID 664);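 note: cells exposed to compound for 16 h at 37 °C before readout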
How it was run: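 Cells plated, 5 hr at 37 °C; compounds added; 16 hr at 37 °C; Caspase-Glo 3/7 reagent, 20 min RT; luminescence read. Activation expressed relative to DMSO and 100 uM tamoxifen, AC50 by Hill model.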

[2] = Cellular Toxicity (caspase-3) N2a (AID 665); details: N2a cells, luminescence, normalized: DMSO 0%, 10 µM staurosporine 100%; at 92.2 µM (top of the series);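 note: compound exposure lasted 16 h at 37 °C before readout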
How it was run: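 N2a cells, 1500/well, 5 h settle at 37 °C; cpd 16 h, 37 °C; Caspase-Glo 3/7, 1 h RT; luminescence. Norm: DMSO = 0, 10 uM staurosporine = 100%. AC50, Hill fit.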

[3] = Cellular Toxicity (caspase-3) NIH 3T3 (AID 666);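 note: caspase signal read after 16 h compound exposure; 0% = DMSO basal and 100% = 100 µM tamoxifen stimulation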
How it was run: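 Luminescence from aminoluciferin released by caspase-3/7 cleavage of a peptide substrate served as read-out. Mouse fibroblast NIH 3T3 cells were exposed to compounds over a concentration range for 16 hours, and AC50 values came from standard Hill modelling.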

[4] = Cellular Toxicity (caspase-3) Renal Proximal Tubule (AID 667); details: renal proximal tubule cells; at 91.7 µM (top of the series), primary cells freshly taken from rat, solvent-only wells 0%, staurosporine 100% unless noted;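 note: cells exposed to compound for 16 hours at 37 °C before detection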
How it was run: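 In qHTS format, rat primary proximal tubule cells seeded at 1000 per well are exposed to compounds for 16 hours at 37 °C. An increase in Caspase-Glo 3/7 luminescence indicates caspase activation.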

[5] = molecular target: Cytochrome P450 3A4 (Homo sapiens) (UniProt P08684); test: qHTS Assay for Inhibitors and Substrates of Cytochrome P450 3A4 (AID 884); note: % is set by controls: 0 for no effect and ±100 for the full control effect; nearly all actives have a fitted effect of over 50% in size
How it was run: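 20 nM human CYP3A4 with 25 uM Luciferin-PPXE (at KM) in 200 mM KPO4, preincubated 10 min with compound; NADPH regeneration started a 60 min RT reaction. Luciferin detected by luminescence, normalized to 57 uM ketoconazole as full inhibition.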

[6] = Cell Viability - LYMP2-001 (AID 921);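 note: cells exposed to compound for 24 h at 37 °C; 0% = DMSO only and full inhibition = tetraoctylammonium bromide control wells; nearly all actives have a fitted effect of over 70% in size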
How it was run: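 qHTS, 1536-well; lymphoblastoid cells, 24 hr compound, 37 C; ATP by CellTiter-Glo, 30 min RT; luminescence; Hill-fit AC50.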

[7] = MultiTox-Fluor Cytotoxicity Assay - LYMP1-001 - Dead Cells (AID 946)
How it was run: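 Cytotoxicity as increased dead-cell protease fluorescence (bis-AAF-R110, 485/520 nm), read 60 min after MultiTox-Fluor reagent. Human lymphoblastoid line exposed 16 h; Hill-fitted AC50, with DMSO as 0% and 15 uM tetraoctylammonium bromide as 100%.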

[8] = Cell Viability - LYMP1-002 - Assay at 16 hr (AID 948);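 note: 0% = DMSO alone and full effect = 92 µM tetraoctylammonium bromide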
How it was run: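 Acute cytotoxicity is scored as a concentration-dependent fall in intracellular ATP in a human lymphoblastoid line (LYMP1-002) after 16 hr compound exposure at 37 C, measured by luciferase luminescence.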

[9] = MultiTox-Fluor Cytotoxicity Assay - LYMP1-002 - Live Cells (AID 955); note: % is set by controls: 0 for no effect and ±100 for the full control effect
How it was run: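 Read-out is live-cell protease activity (cell-permeant GF-AFC substrate, fluorescence Ex/Em=405/510), where a decrease indicates acute toxicity. Human lymphoblastoid cells were treated 16 hours at 37 C in a concentration series, and AC50 values came from standard Hill modelling.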

[10] = MultiTox-Fluor Cytotoxicity Assay - LYMP1-002 - Dead Cells (AID 960); note: nearly all actives have a fitted effect of over 60% in size
How it was run: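 LYMP1-002 cells 2500/well; 5 hr 37 C pre-incubation; compound 16 hr 37 C; MultiTox-Fluor reagent 60 min RT; dead-cell fluor Ex/Em 485/520. Norm. to DMSO (0%) vs 15 uM tetraoctylammonium bromide (100%); Hill AC50.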

[11] = MultiTox-Fluor Cytotoxicity Assay - LYMP1-003 - Dead Cells (AID 961); note: nearly all actives have a fitted effect of over 70% in size
How it was run: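 Dead-cell protease release, detected as bis-AAF-R110 fluorescence at 485/520 nm, was measured in LYMP1-003 cells after 16 h compound treatment at 37 C. AC50 values came from Hill-modeled qHTS curves normalized to DMSO (0%) and 15 uM tetraoctylammonium bromide (100%).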

[12] = MultiTox-Fluor Cytotoxicity Assay - LYMP1-003 - Live Cells (AID 962);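 note: 0% = DMSO only and full loss = 92 µM tetraoctylammonium bromide; cytotoxic hits lower the live-cell protease signal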
How it was run: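 qHTS, 1536-well; 2500 cells/well LYMP1-003; 5 hr 37 C settle; cpd 16 hr 37 C; MultiTox-Fluor reagent 60 min RT; live-cell protease fluor. 405/510; Hill-fit AC50; tetraoctylammonium bromide pos. ctrl.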

[13] = Cell Viability - LYMP1-003 - Assay at 24 hr (AID 963);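 note: plate controls were DMSO only for no effect and tetraoctylammonium bromide positive control for full effect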
How it was run: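 Cells seeded at 2500/well, 5 hr at 37 C; compounds added; 24 hr at 37 C; CellTiter-Glo added, 30 min room temperature; luminescence read. Decrease in ATP taken as cytotoxicity, AC50 from Hill modelling.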

[14] = Cell Viability - LYMP1-003 - Assay at 40 hr (AID 964); note: % is set by controls: 0 for no effect and ±100 for the full control effect; nearly all actives have a fitted effect of over 60% in size
How it was run: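 Cells were seeded at 2500 per well and incubated 5 hr at 37 C. Compounds were added across a concentration series and left 40 hr at 37 C. CellTiter-Glo was added for 30 min at room temperature before luminescence reading.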

[15] = Cell Viability - LYMP2-004 (AID 966);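 note: cells exposed to compound for 24 h; plate controls were DMSO only for no effect and tetraoctylammonium bromide control for full effect; nearly all actives have a fitted effect of over 65% in size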
How it was run: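 Cells seeded 2500/well, rested 5 hr at 37 C, dosed across a concentration series, incubated 24 hr at 37 C, then CellTiter-Glo added for 30 min at room temperature and luminescence read. Hill fitting gave AC50.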

[16] = Cell Viability - LYMP2-009 (AID 968);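 note: cells exposed to compound for 24 h at 37 °C; 0% = DMSO alone and the full-kill end = tetraoctylammonium bromide at 92 µM; nearly all actives have a fitted effect of over 55% in size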
[17] = Cell Viability - LYMP2-011 (AID 969);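 note: cells exposed to compound for 24 hours; 0% = DMSO only and full inhibition = 92 µM tetraoctylammonium bromide; nearly all actives have a fitted effect of over 60% in size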
How it was run: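 2500 cells/well, 5 hr 37 C; compound added, 24 hr 37 C; CellTiter-Glo 30 min RT; luminescence. qHTS concentration-response, Hill-equation AC50. Tetraoctylammonium bromide positive control.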

[18] = Cell Viability - LYMP2-013 (AID 970);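 note: cells exposed to compound for 24 h at 37 °C; 0% = DMSO only and full inhibition = tetraoctylammonium bromide control; nearly all actives have a fitted effect of over 55% in size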
How it was run: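 qHTS; 2500 lymphoblastoid cells/well; 5 hr 37 C settle; cpd 24 hr 37 C; CellTiter-Glo, 30 min RT; luminescence. AC50 = Hill fit.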

[19] = Cell Viability - LYMP2-017 (AID 972);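 note: cells exposed to compound for 24 hours at 37 °C; % is set by controls: 0 for no effect and ±100 for the full control effect; nearly all actives have a fitted effect of over 55% in size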
How it was run: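 2500 cells/well, 5 h 37 C; cpd 24 h 37 C in complete medium; CellTiter-Glo, 30 min RT; luminescence (ATP). AC50 via Hill fit, qHTS.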

[20] = Cell Viability - LYMP2-019 (AID 973);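 note: cells exposed to compound for 24 h at 37 °C; 0% = DMSO alone and full effect = 92 µM tetraoctylammonium bromide; nearly all actives have a fitted effect of over 55% in size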
How it was run: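 Luminescent ATP read-out (CellTiter-Glo, 30 min room temperature) served as the viability measure after 24 hr treatment of lymphoblastoid cells at 37 C. Concentration-response data were fitted to the Hill equation for AC50.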

[21] = Cell Viability - LYMP2-021 (AID 974)
How it was run: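 Plate 2500 lymphoblastoid cells per well and incubate 5 hr at 37 C. Add compounds over a concentration range and incubate 24 hr at 37 C. Add CellTiter-Glo, wait 30 min at room temperature, read luminescence.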

[22] = Cell Viability - LYMP2-023 (AID 975)
How it was run: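 2500 cells/well, 5 hr 37 C; cpd 24 hr 37 C; CellTiter-Glo, 30 min RT; luminescence. qHTS conc-response, Hill fit -> AC50. Pos ctrl tetraoctylammonium bromide.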

Cytochrome P450 3A4 (Homo sapiens), sequence (P08684 whole entry, looked up): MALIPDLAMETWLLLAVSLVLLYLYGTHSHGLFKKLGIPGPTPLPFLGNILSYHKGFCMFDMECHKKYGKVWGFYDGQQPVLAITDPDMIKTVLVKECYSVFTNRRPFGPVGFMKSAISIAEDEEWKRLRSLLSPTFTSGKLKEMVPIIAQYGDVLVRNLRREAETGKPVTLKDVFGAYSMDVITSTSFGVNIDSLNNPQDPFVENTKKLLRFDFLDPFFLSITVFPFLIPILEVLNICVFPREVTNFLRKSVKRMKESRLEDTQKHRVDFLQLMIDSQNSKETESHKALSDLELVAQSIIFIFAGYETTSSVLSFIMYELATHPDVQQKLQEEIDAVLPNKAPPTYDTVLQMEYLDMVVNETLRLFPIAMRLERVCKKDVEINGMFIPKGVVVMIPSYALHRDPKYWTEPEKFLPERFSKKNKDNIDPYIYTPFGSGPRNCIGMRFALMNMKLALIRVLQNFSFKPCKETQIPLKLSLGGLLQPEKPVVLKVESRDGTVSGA

CCCCOC(=O)c1ccccc1C(=O)OCCCC
inactive: outcome [1] | caspase-3 activation [2] -1.36% | outcome [3] | caspase-3 activation [4] -0.0975% [at 91.7 µM] | Potency [5] | Potency [6] | Potency [7] | Potency [8] | outcome [9] | Potency [10] | Potency [11] | Potency [12] | Potency [13] | Potency [14] | Potency [15] | Potency [16] | Potency [17] | Potency [18] | Potency [19] | Potency [20] | Potency [21] | Potency [22]
